# Records with an inconclusive call do not appear. Entries that show only a call come without a potency. The source made the active and inactive calls. The call rests on the fitted dose curve; in most records, active means well fitted curve in the direction sought with a large enough effect; inconclusive means small, poorly fitted or top-dose-only effect, or another doubt; inactive means no such curve, though single readings can be large; an effect the other way counts as inactive or inconclusive.
# Biological target: Calcium and integrin-binding protein 1 (Homo sapiens) (UniProt Q99828)
# Sequence (Q99828 whole entry, looked up): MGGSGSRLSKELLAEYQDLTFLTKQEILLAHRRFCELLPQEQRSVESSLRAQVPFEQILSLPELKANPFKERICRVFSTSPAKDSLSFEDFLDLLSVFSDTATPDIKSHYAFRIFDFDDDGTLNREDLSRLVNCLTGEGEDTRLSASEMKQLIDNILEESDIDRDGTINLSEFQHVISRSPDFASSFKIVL
# Assay: Primary qHTS for Identification of Calcium Integrin Binding Protein 1 (CIB1) Competitor (AID 1508620);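 further: GST tagged CIB1 binding a fluorescein labelled alphaIIb integrin peptide tracer; top concentration of the series differs between compounds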
# Conditions: CIB1-GST / FITC-alphaIIb peptide fluorescence polarization; series mostly up to 57.7 µM
# Method in brief: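 Fluorescence polarization competition: GST-tagged CIB1 (1 uM final) preincubated with compound 15 min at room temperature, then FITC-labelled alphaIIb peptide (100 nM final) added. After 15 min at room temperature, polarization read at Ex 480/Em 540.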
row,Structure (SMILES),outcome
1,CN(C(=O)c1ccc(F)cc1C(F)(F)F)C1CCN(c2nnc(-c3ccnn3C)c3ccccc23)CC1,inactive
2,CCN(c1ccccc1)c1cc(NC)[n+](C)c(C)n1,inactive
3,Oc1cccc(-c2nc(N3CCOCC3)c3oc4ncccc4c3n2)c1,inactive
4,CC[C@H](Nc1ncnc2nc[nH]c12)c1nc2cccc(F)c2c(=O)n1-c1ccccc1,inactive
5,CNC(=O)c1ccccc1Sc1ccc2c(/C=C/c3ccccn3)n[nH]c2c1,inactive
6,CC(C=CC1=C(C)CCCC1(C)C)=CC=CC(C)=CC(=O)O,inactive
7,Cc1cc(SCc2sc(-c3ccc(C(F)(F)F)cc3)nc2C)ccc1OCC(=O)O,inactive
8,Cc1cc([C@@H](C)Nc2ccccc2C(=O)O)c2nc(N3CCOCC3)cc(=O)n2c1,inactive
9,CC1(C)CNc2cc(NC(=O)c3cccnc3NCc3ccncc3)ccc21,inactive
10,CCCn1c(=O)c2[nH]c(C34CC5CC3C[C@@H](C5)C4)nc2n(CCC)c1=O,inactive
11,C[C@]1(c2nc3c(C(N)=O)cccc3[nH]2)CCCN1,inactive
12,N#CC[C@H](C1CCCC1)n1cc(-c2ncnc3[nH]ccc23)cn1,inactive
13,COc1cc(Nc2ncc3c(n2)-c2ccc(Cl)cc2C(c2c(F)cccc2OC)=NC3)ccc1C(=O)O,inactive
14,CCc1cc(Nc2nccc(-c3c(-c4ccc(OC)c(C(=O)Nc5c(F)cccc5F)c4)nc4ccccn34)n2)c(OC)cc1N1CCC(N2CCN(S(C)(=O)=O)CC2)CC1,inactive
15,COc1ccc(COc2cc3oc(=O)c4cc(C(C)O)ccc4c3cc2OC)cc1 (configuration not stated),inactive
16,COc1ccccc1[C@H](c1cccc2ccccc12)[C@@](C)(C#N)C(=O)N1CCC(c2cccc(C(F)(F)F)c2)CC1,inactive
17,Cc1ccccc1C(C(=O)NC1CCCC1)N(C(=O)Cn1cnc2ccccc21)c1cccc(F)c1 (configuration not stated),inactive

row,Structure (SMILES),outcome
1,COCCNCCCn1c(C(=O)CF)c(-c2ccc(C)cc2)c2c(N)ncnc21,inactive
2,COc1cccc2cc(-c3nc(C4CCC(C(=O)O)CC4)n4ncnc(N)c34)[nH]c12 (configuration not stated),inactive
3,COc1ccc(-c2c(-c3ccc(O)cc3O)n[nH]c2C)cc1,inactive
4,COc1c(Cl)cc2c([nH]c3cnccc32)c1NC(=O)c1cccnc1C,inactive
5,Cn1cc(-c2ccc3nnc(C(F)(F)c4ccc5ncccc5c4)n3n2)cn1,inactive
6,CC(C)(C)OC(=O)CN(Cc1ccc(Cl)cc1)Cc1ccc([N+](=O)[O-])s1,inactive
7,O=C(Nc1cccnc1)N1CCC(Cc2cccc(Oc3ccc(C(F)(F)F)cn3)c2)CC1,inactive
8,CCOc1cc(C=C2C(=O)N(c3ccccc3)N=C2C)cc(Cl)c1OCC(=O)OC,inactive
9,COc1ccc(-c2ccc3c(N4CCOCC4)nc(N4C[C@@H](C)O[C@@H](C)C4)nc3n2)cc1CO,inactive
10,O=C(O)CCc1ccc(NCc2cccc(Oc3ccccc3)c2)cc1,inactive
11,Fc1ccc(Cl)cc1-c1nc(Nc2ccncc2)c2nccnc2n1,inactive
12,COc1ccc(C2=N[C@H](c3ccc(Cl)cc3)[C@H](c3ccc(Cl)cc3)N2C(=O)N2CCNC(=O)C2)c(OC(C)C)c1,inactive
13,NC(=O)C1CCCc2c1[nH]c1ccc(Cl)cc21 (configuration not stated),inactive
14,COc1cc(Oc2ccnc3cc(OC)c(OC)cc23)ccc1NC(=O)NC(C)c1nccs1 (configuration not stated),inactive
15,CN(C)c1ccc(Nc2nc(N)n(C(=O)c3c(F)cccc3F)n2)cc1,inactive
16,NC(=O)c1ccc(I)c([N+](=O)[O-])c1,inactive
17,Cc1ccc(NC(=O)c2cccc(C(C)(C)C#N)c2)cc1Nc1ccc2ncn(C)c(=O)c2c1,inactive

# System: not listed separately
# Assay: Primary qHTS for small molecule stabilizers of the endoplasmic reticulum resident proteome: Secreted ER Calcium Modulated Protein (SERCaMP) assay (AID 1508630); further: potency means the concentration at half of the fitted maximal effect
# Conditions: SH-SY5Y GLuc-SERCaMP (Gaussia luciferase released on ER calcium loss) secretion, thapsigargin, luminescence; series mostly up to 38.4 µM
# Method in brief: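 GLuc-SERCaMP-expressing SH-SY5Y cells, pretreated 16 h with compound, are challenged with thapsigargin to empty ER calcium stores; after 4 h, coelenterazine is added directly to the medium and luminescence is imaged.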
row,Structure (SMILES),Potency
1,CN(C(=O)c1ccc(F)cc1C(F)(F)F)C1CCN(c2nnc(-c3ccnn3C)c3ccccc23)CC1,inactive
2,CNC(=O)c1ccccc1Sc1ccc2c(/C=C/c3ccccn3)n[nH]c2c1,inactive
3,CCCn1c(=O)c2[nH]c(C34CC5CC3C[C@@H](C5)C4)nc2n(CCC)c1=O,inactive
4,C[C@]1(c2nc3c(C(N)=O)cccc3[nH]2)CCCN1,inactive
5,COc1c(Cl)cc2c([nH]c3cnccc32)c1NC(=O)c1cccnc1C,inactive
6,CCOc1cc(C=C2C(=O)N(c3ccccc3)N=C2C)cc(Cl)c1OCC(=O)OC,inactive
7,COc1ccc(-c2ccc3c(N4CCOCC4)nc(N4C[C@@H](C)O[C@@H](C)C4)nc3n2)cc1CO,14.9 µM (active)
8,Cc1ccc(NC(=O)c2cccc(C(C)(C)C#N)c2)cc1Nc1ccc2ncn(C)c(=O)c2c1,inactive

# Reference: PubChem BioAssay (NCATS)
